Here are results for 16 compounds from PubChem BioAssay.

The nature of test [1]: binders of probe aFSTL3 on microarray, primary screen, stem cell growth factor project, biochemical, small-molecule microarray, fluorescence 635/667 (AID 1064).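 Note: measures binding of the biotinylated anti-FSTL3 antibody to printed compounds.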 Particulars: higher = more signal.
A short description of test [2]: binders from COS7 lysate, DM2A8 probe, primary screen, torsin A project, cell lysate, small-molecule microarray, fluorescence 635/667 (AID 1065). The note with it: higher = more signal, COS7 lysate expressing mutant human TOR1A.
Test [3] can be described thus: binders of probe aFGF2 on microarray, primary screen, stem cell growth factor project, biochemical, small-molecule microarray, fluorescence 635/667 (AID 1067).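 Note: measures binding of biotinylated aFGF2 protein to printed compounds on slides; z-score merges feature fluorescence and signal-to-noise across triplicate slides.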 The note with it: higher = more signal.
Test [4] can be described thus: binders of probe aFGF10 on microarray, primary screen, stem cell growth factor project, biochemical, small-molecule microarray, fluorescence 635/667 (AID 1071).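 Note: score merges 667 nm spot intensity and signal to noise from triplicate slides.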 Particulars: higher = more signal.
In test [5] the target is Neurogenic locus notch homolog protein 2 (Homo sapiens) (UniProt Q04721). Description: Notch2 binders on small-molecule microarrays, primary screen, biochemical, small-molecule microarray, 635 nm fluorescence, stem cell growth factors (AID 1073). The note with it: Notch2 binding, higher = more signal.
Neurogenic locus notch homolog protein 2 (Homo sapiens), sequence (Q04721 whole entry, looked up, canonical isoform): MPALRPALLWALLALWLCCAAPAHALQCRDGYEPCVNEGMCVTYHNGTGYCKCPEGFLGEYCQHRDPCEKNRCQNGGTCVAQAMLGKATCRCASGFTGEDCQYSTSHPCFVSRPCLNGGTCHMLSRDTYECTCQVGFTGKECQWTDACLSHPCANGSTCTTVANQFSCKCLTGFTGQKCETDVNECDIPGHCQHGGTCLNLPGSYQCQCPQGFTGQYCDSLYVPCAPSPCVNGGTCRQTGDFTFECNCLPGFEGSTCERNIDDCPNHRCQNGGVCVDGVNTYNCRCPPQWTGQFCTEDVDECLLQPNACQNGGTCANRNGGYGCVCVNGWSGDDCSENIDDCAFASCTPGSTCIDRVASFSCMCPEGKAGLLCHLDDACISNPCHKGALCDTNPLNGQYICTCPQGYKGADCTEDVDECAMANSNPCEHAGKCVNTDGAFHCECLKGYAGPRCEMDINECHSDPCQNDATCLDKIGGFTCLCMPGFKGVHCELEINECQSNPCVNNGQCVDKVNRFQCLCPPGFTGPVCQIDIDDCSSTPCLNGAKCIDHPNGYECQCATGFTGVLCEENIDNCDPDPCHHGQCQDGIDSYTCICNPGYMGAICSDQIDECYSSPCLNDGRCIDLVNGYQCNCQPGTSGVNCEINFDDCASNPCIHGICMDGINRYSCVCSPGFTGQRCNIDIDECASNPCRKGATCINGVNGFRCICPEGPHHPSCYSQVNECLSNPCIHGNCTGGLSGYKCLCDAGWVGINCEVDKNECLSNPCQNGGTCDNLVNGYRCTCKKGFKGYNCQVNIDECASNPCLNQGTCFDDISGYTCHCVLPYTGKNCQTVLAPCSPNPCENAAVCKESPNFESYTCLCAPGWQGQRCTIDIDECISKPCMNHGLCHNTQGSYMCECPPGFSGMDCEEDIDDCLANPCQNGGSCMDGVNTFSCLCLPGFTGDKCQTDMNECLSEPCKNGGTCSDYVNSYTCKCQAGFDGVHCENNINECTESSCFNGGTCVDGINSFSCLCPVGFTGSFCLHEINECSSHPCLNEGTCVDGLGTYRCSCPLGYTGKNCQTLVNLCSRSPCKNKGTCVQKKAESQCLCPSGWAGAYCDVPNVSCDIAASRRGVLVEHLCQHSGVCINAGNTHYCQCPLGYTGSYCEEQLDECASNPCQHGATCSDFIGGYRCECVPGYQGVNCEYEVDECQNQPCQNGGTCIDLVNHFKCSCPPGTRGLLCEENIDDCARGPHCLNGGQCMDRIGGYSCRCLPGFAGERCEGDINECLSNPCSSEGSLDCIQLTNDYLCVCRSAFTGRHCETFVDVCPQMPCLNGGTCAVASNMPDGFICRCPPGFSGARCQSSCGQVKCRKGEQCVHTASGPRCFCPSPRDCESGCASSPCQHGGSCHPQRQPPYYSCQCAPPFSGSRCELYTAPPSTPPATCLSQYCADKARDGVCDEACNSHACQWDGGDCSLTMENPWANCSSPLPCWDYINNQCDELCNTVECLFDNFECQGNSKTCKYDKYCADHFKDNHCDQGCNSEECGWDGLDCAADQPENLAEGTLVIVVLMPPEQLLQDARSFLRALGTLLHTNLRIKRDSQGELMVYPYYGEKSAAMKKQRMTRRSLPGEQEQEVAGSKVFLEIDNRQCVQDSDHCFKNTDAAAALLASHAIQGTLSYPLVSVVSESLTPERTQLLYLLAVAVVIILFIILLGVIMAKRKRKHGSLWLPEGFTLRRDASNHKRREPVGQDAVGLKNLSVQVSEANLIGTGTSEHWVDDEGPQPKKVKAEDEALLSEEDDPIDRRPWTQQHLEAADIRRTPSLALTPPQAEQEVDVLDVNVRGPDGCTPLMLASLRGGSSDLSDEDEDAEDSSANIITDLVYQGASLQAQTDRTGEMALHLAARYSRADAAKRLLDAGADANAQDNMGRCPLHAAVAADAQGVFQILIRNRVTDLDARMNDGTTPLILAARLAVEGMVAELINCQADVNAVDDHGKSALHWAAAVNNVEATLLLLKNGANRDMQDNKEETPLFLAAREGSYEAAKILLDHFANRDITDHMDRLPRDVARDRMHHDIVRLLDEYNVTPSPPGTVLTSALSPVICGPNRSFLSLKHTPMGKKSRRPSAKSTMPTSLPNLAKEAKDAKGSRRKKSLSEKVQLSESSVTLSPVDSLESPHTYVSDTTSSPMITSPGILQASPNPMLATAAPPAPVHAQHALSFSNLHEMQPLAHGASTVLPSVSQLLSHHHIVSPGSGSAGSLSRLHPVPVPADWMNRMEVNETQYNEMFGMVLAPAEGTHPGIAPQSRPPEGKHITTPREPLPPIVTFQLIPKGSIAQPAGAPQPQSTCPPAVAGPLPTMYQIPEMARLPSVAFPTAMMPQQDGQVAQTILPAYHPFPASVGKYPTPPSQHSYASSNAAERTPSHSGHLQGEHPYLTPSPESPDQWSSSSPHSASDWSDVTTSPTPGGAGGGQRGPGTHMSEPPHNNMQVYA
The target in test [6] is Pro-neuregulin-1, membrane-bound isoform (Homo sapiens) (UniProt Q02297). Description: NRG1 binders on small-molecule microarrays, primary screen, psychiatric disease protein project, biochemical, small-molecule microarray, fluorescence 635/667 (AID 1075).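 Note: score combines 667 nm spot fluorescence with signal to noise.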 Particulars: NRG1 binding, 635 nm fluorescence, higher = more signal.
Pro-neuregulin-1, membrane-bound isoform (Homo sapiens), sequence (Q02297 whole entry, looked up, the tested form may be a part, canonical isoform): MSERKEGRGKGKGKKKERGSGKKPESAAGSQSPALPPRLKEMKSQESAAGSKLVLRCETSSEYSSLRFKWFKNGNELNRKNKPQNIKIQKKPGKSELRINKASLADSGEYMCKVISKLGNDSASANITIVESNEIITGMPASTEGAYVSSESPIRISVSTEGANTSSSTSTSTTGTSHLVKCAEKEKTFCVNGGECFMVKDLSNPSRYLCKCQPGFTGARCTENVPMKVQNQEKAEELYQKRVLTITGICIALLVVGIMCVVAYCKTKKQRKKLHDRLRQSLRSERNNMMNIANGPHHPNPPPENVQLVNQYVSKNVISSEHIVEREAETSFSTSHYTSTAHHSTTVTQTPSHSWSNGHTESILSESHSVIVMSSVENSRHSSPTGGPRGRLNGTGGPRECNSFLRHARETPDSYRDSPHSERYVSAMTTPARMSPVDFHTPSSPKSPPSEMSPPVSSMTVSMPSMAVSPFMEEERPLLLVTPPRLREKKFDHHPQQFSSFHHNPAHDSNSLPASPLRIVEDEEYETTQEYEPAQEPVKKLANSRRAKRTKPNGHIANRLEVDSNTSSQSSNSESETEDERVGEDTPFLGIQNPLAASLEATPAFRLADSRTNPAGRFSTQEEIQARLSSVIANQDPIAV
Test [7] concerns Neuregulin-1 EGF-like domain. Description: binders of neuregulin-1 EGF-like domain, primary screen, biochemical, small-molecule microarray, 635 nm fluorescence (AID 1081).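 Note: binding of the protein to compounds printed on small-molecule microarray slides.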 The note with it: small-molecule microarray binding, higher = more signal.
Test [8] can be described thus: FRG1 promoter luciferase signal modulators, primary screen, FRG1 inhibition for FSHD, cell-based, C2C12 myotubes, firefly/Renilla luciferase, luminescence (AID 1084). Particulars: higher = more signal, called active from +8 up or from −8 down.
Test [9] is described as follows: binders of probe aFST on microarray, primary screen, stem cell growth factor project, biochemical, small-molecule microarray, fluorescence 635/667 (AID 1086).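 Note: score merges 667 nm fluorescence with signal-to-noise of each printed compound spot.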 The note with it: higher = more signal.
The nature of test [10]: binders of probe aHhip on microarray, primary screen, stem cell growth factor project, biochemical, small-molecule microarray, fluorescence 635/667 (AID 1087).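 Note: score merges spot fluorescence at 667nm with spot signal to noise ratio.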 The note with it: higher = more signal.

Calls of active or inactive are those of the source.

As to `O=C1OCCC/C=C\[C@H]2OC34C=CCN(Cn5nnc6ccccc65)C(=O)[C@H]3N(CCO)C(=O)[C@@H]4C12` (stereo not given in full), the composite z-score in test [1] is -0.335; in [2], -1.46; in [3] it was -0.206; in [4], 0.0278; in test [5], -0.918; in test [6] it was 1.21. Moreover, the figures for the composite z-score in test [7], in [9] and in [10] were 1.16, -0.486 and 0.382, respectively. Further, the z-score in [8] was 0.356 (inactive).
As to `CN1C(=O)C2C=CC(C(O)C3CCCCC3)N(Nc3ccc([N+](=O)[O-])cc3[N+](=O)[O-])C2C1=O` (stereo not given), the composite z-score in test [1] was 0.0318; in [2], 0.548; in [3], 0.0331; in test [4], 0.752; in [5] it was 1.6; in test [6], 1.59. Further, the composite z-score in test [7] came out at 1.32; in [9], 1.51; in [10], 0.236. Besides, in [8], the z-score was 0.358 (inactive).
Regarding `CCCC=C(CCC)[C@@H](NS(=O)(=O)c1cccs1)c1ccc(C(=O)OC)cc1`, the composite z-score was 0.002 in test [1]; -0.0193 in [2]; 0.0969 in test [3]; 0.646 in [4]; 1.53 in test [5]; 1.94 in test [6]. Besides, the composite z-score is 1.18 in test [7], 0.969 in test [9] and 0.398 in test [10]. Further, the z-score in test [8] is -3.86 (inactive).
`CC(C)[C@@H](CO)NC(=O)[C@H]1[C@@H](c2ccccc2)N(c2ccccc2)O[C@@H]1C`: the composite z-score in test [1] was -0.5; in test [2], -0.245; in [3], -0.143; in [4], 0.439; in test [5], -0.208; in test [6], -0.0453. The composite z-score in [7] was 0.396; in test [9] it was -0.0238; in [10] it was -0.0237. In addition, the z-score in test [8] is -0.579 (inactive).
As to `C=CCNC(=O)[C@H]1[C@@H]2C(=O)O[C@@H](c3ccccc3)[C@@H](c3ccccc3)N2[C@@H](c2ccccc2OCCO)[C@]12C(=O)Nc1ccc(C#CC3=CCCCC3)cc12`, the composite z-score was -0.382 in test [1]; 0.952 in [2]; -0.0534 in [3]; 0.88 in [4]; 1.04 in test [5]; 0.666 in test [6]. The values for the composite z-score in test [7], in [9] and in [10] were 1.09, 0.185 and 0.0695, respectively. The z-score in test [8] is -2.87 (inactive).
Take `COCCOC(=O)N1C(=O)[C@@]2(c3cc(C#CCCO)ccc31)[C@H](C(=O)N1CCN(c3ncccn3)CC1)[C@H]1C(=O)O[C@H](c3ccccc3)[C@H](c3ccccc3)N1[C@@H]2c1ccccc1OCCO`: the composite z-score was -0.545 in test [1]; 0.217 in test [2]; -0.0546 in test [3]; 0.537 in test [4]; 1.3 in test [5]; 1.37 in [6]. In addition, the composite z-score in test [7] is 1.15; in [9], 0.335; in test [10], -0.0296. Further, the z-score in [8] is -0.428 (inactive).
On to `COC(=O)[C@@]1(Cc2ccc(OC)cc2)[C@H]2c3cc(C(=O)N(C)C)n(Cc4cccc5ccccc45)c3C[C@H]2CN1C(=O)c1ccccc1`, for which the composite z-score in test [1] is -0.193; in test [2], 1.16; in test [3], 0.118; in test [4] it was 1.15; in test [5], 1.27; in test [6] it was 1.79. The figures for the composite z-score in test [7], in [9] and in test [10] were 1.36, 1.33 and 0.534, respectively. In addition, the z-score in test [8] was 0.189 (inactive).
As for `CC(C)C[C@H]1NC(=O)[C@@]23C(=O)N[C@@H](Cc4ccccc4)C2[C@H](C)[C@@]2(C)O[C@H]2C3/C=C/C/C=C\CNC(=O)[C@H](Cc2ccccc2)NC1=O` (stereo not given in full), the composite z-score in test [1] was -0.404; in test [2], 0.443; in [3], -0.0973; in [4], 0.307; in [5], 0.349; in [6] it was 1.04. Also, the results for the composite z-score in [7], in [9] and in test [10] were 0.976, 0.146 and -0.0994, respectively. Besides, in [8], the z-score was 0.688 (inactive).
With `O=C1c2ccccc2[C@](Cc2ccccc2I)(C(=O)NC2CC2)[C@H](c2ccc(CO)cc2)N1Cc1ccccc1`, the composite z-score was 0.16 in test [1]; -0.211 in test [2]; -0.0335 in test [3]; 0.483 in [4]; 0.543 in test [5]; 0.458 in test [6]. The composite z-score in [7] was 0.774; in test [9] it was -0.364; in [10] it was -0.0994. The z-score in test [8] was -3.11 (inactive).
With `O=C1NC(=O)C2C1C=CC(C(O)c1ccccc1)N2Nc1ccc(Cl)cc1Cl` (stereo not given), the composite z-score was -0.324 in test [1]; 0.299 in test [2]; 0.162 in test [3]; 0.803 in [4]; 1.54 in test [5]; 1.37 in [6]. Further, the composite z-score was 1.15 in test [7], 1.32 in [9] and -0.156 in test [10]. The z-score in test [8] was -1.44 (inactive).
For the compound `CC(=O)n1cc(C(O)C2C=CC3C(=O)N(C)C(=O)C3N2Nc2ccccc2)c2ccccc21` (stereo not given), the composite z-score in test [1] was 0.508; in test [2] it was 0.287; in test [3] it was 0.0672; in [4], 0.974; in test [5], 1.58; in [6] it was 1.78. In addition, the composite z-score in test [7] is 1.27; in test [9], 0.951; in [10] it was -0.0196. In [8], the z-score was 0.376 (inactive).
In the case of `C=CCOC(=O)[C@H]1[C@@H]2C(=O)O[C@@H](c3ccccc3)[C@@H](c3ccccc3)N2[C@@H](c2ccc(OCCOC(=O)[C@H]3C[C@H]4C(=O)N5CCC[C@H]5C(=O)N4[C@H]3c3ccc(O)cc3)cc2)[C@]12C(=O)Nc1ccccc12`, the composite z-score was -0.168 in [1]; 0.847 in [2]; 0.0069 in test [3]; 0.516 in test [4]; 1.47 in test [5]; 1.33 in test [6]. The composite z-score in test [7] came out at 1.4; in test [9] it was 0.0557; in [10] it was 0.0881. In [8], the z-score was 1.31 (inactive).
Regarding `CCCCCN1CC=CC23O[C@@H]4/C=C\CCCOC(=O)C4[C@H]2C(=O)N(C(CO)C(C)C)[C@@H]3C1=O` (stereo not given in full), the composite z-score is -0.101 in [1]; -0.856 in test [2]; -0.103 in test [3]; -0.106 in test [4]; -0.65 in test [5]; -0.583 in test [6]. Further, the composite z-score in test [7] was 1.52; in test [9] it was -0.384; in [10], 0.0854. Besides, in [8], the z-score is -0.196 (inactive).
Take `COC(=O)[C@@]1(Cc2ccccc2)[C@H]2c3cc(C(=O)N4CCCC4)n(Cc4nc5ccccc5[nH]4)c3C[C@H]2CN1C(=O)c1ccccc1`: the composite z-score in test [1] is 1.19; in [2], 0.74; in test [3] it was -0.0879; in [4], 0.115; in [5], 1.72; in test [6], 2.07. Also, the composite z-score came out at 0.807 in test [7], 1.65 in [9] and 0.507 in test [10]. Also, the z-score in test [8] was 2.63 (inactive).
On to `CCCCN1CC=CC23O[C@@H]4/C=C\CCC(C)OC(=O)C4[C@H]2C(=O)N(CCCCCO)[C@@H]3C1=O` (stereo not given in full), for which the composite z-score in [1] is 0.141; in test [2], -0.421; in test [3], -0.132; in test [4] it was -1.16; in test [5], -0.784; in [6], 0.768. For the same compound, the composite z-score is 0.178 in test [7], -0.526 in test [9] and -0.0994 in test [10]. For the same compound, the z-score in test [8] was 0.464 (inactive).
For the compound `COc1ccc([C@H]2C[C@H]3C(Br)=C[C@@H]2C(=O)[C@]32CO2)cc1`, the composite z-score in test [1] is 0.203; in [2], 0.133; in test [3] it was -0.083; in test [4], -0.126; in test [5], -0.239; in test [6], -0.152. Also, the composite z-score in test [7] is -0.577; in test [9] it was 0.0125; in test [10], -0.0618. The z-score in [8] is 1.96 (inactive).
